# PubChem BioAssay (NCI)
# The panel holds about 83,000 compounds, 20% with a hit somewhere; the sample as a whole holds those more often.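 Values shown are percent growth following 48 h exposure of cells in 96-well plates to a single concentration of compound; below 10 was considered active.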 Unmarked numbers belong to inactive results. The source made the active and inactive calls.
# Key:
# Assay in all cases: NCI-60 one-dose screen, 48 h (100 = growth as untreated, 0 = no growth, -100 = all killed)
# Conditions in all cases: 10 µM unless noted
# [1] = test system: SK-MEL-2 melanoma
# [2] = test system: EKVX NSCLC
# [3] = test system: SN12C renal
# [4] = test system: UO-31 renal
# [5] = test system: TK-10 renal
# [6] = test system: ACHN renal
# [7] = test system: CAKI-1 renal
# [8] = test system: A498 renal
# [9] = test system: CCRF-CEM leukemia
# [10] = test system: MOLT-4 leukemia
SMILES,growth [1],growth [2],growth [3],growth [4],growth [5],growth [6],growth [7],growth [8],growth [9],growth [10]
CC1(c2ccccc2)OC1C(=O)O (stereo not given),107%,107%,106%,84.5%,102%,102%,94%,109%,101%,101%
C=C(C)[C@@H]1CC[C@]2(/C=N/Nc3ccncc3)CC[C@]3(C)[C@H](CC[C@@H]4[C@@]5(C)CCCNC(C)(C)[C@@H]5CC[C@]43C)[C@@H]12,110%,99.5%,85.2%,85%,120%,100%,74.7%,83.8%,67.1%,58%
CC(=O)n1c(/C(C#N)=C/c2ccc(N(C)C)cc2)cc2ccccc21,47.9%,36.8%,42.9%,52.6%,91.3%,47.5%,37.7%,2.85% (active),21.1%,33.1%
COc1cc(-c2cc3ncccc3c3[nH]c(=O)c4cccnc4c23)cc(OC)c1OC,44.6%,33.2%,42.7%,36.2%,52.2%,46.7%,28.4%,-18.1% (active),13.1%,31.6%
Cc1ccc(/C=C(\C#N)c2cc3ccccc3n2C)cc1,75.7%,48.4%,39.5%,56.8%,99.3%,42.9%,34.4%,10.4%,13.9%,21.6%
COc1ccc2c(c1)C(Br)=C(CCO)C2c1ccccc1 (stereo not given),85%,75.8%,99.2%,62.4%,67%,4.96% (active),37%,35.6%,95.2%,114%
CCOc1ccc(NC(=O)c2ccccc2-c2ccccc2C(=O)O)cc1,101%,101%,100%,88.7%,110%,107%,98.9%,93.3%,99.5%,83.6%
CC(=O)c1c(C)[nH]c(-c2nc3ccc(N4CCN(C)CC4)cc3[nH]2)c1-c1ccc(N(C)C)cc1,64.3%,34.5%,48.2%,7.2% (active),-6.31% (active),19.8%,10.3%,6.38% (active),36.3%,45.5%
COc1ccccc1CNc1nc(N)nc2[nH]c3ccc(O)cc3c12,15.8%,90.4%,55.3%,59.6%,68.6%,68.5%,80.5%,28%,44%,22.4%
Cc1ccc2c(c1)c(-c1nc(-c3c[nH]c4ncccc34)cs1)cn2C,99.3%,35.1%,90.9%,86.2%,81.5%,98.6%,107%,112%,77.7%,75.2%
CC/C(=N/NC(N)=O)c1ccccc1,115%,91.5%,106%,86.4%,105%,108%,94.7%,105%,94.2%,98%
C=C1C(=O)O[C@H]2[C@H]1CC/C(Cn1cc(-c3ccc(F)cc3)nn1)=C\CC[C@@]1(C)O[C@@H]21,14.9%,68.4%,-13.6% (active),-80.8% (active),-92.9% (active),-19.7% (active),-12.9% (active),27.4%,-36.6% (active),-25.4% (active)
COc1cccc(-c2nn(-c3ccccc3)cc2-c2ccnc(NCCNS(=O)(=O)c3cccc(F)c3)c2)c1,16.2%,44.6%,33.8%,15.7%,36.7%,21.7%,35.9%,47.7%,12.3%,4.55% (active)
O=C1c2cc3c(cc2-c2c1c1ccc(F)cc1c(=O)n2CCCN1CCOCC1)OCO3,82.1%,82.4%,33.2%,35.9%,106%,4.58% (active),17.2%,59%,19.6%,3.65% (active)
C#CCC(C)(O)/C=C/C1=C(C)CCCC1(C)C (stereo not given),97.4%,95.8%,99.2%,91.3%,96.7%,97.3%,92.4%,91.3%,101%,101%
Cc1cc(N=O)cc(C(C)(C)C)c1O,85.2%,95.4%,101%,92.3%,94.1%,108%,86.1%,74.3%,82.5%,94.2%
C=C(C)[C@@H]1CC[C@]2(C(=O)N3CCN(C)CC3)CC[C@]3(C)[C@H](CC[C@@H]4[C@@]5(C)C/C(=C/c6ccc(C(F)(F)F)cc6)C(=O)C(C)(C)[C@@H]5CC[C@]43C)[C@@H]12,106%,87.7%,92.9%,73.5%,105%,96.4%,68.7%,97.4%,88%,63.8%
Cn1c(/C(C#N)=C/c2ccc3ccccc3c2)cc2ccccc21,71.7%,37.4%,33.5%,57.5%,106%,35.4%,28.5%,2.85% (active),11.8%,19.9%
Cn1nc(-c2ccccc2)c2c(-c3ccccc3)onc2c1=O,40.1%,54.2%,45.4%,39.6%,53%,58.4%,36.5%,24.6%,20.9%,42.8%
COc1cccc(-c2nn(-c3ccccc3)cc2-c2ccnc(NCCCNS(=O)(=O)c3ccccc3)c2)c1,29.7%,46.5%,38.7%,13.8%,46.9%,28.1%,48.4%,42.3%,14.4%,8.92% (active)
COc1cccc(-c2nn(-c3ccccc3)cc2-c2ccnc(NCCCNS(=O)(=O)c3cccc(F)c3)c2)c1,4% (active),45.1%,32.3%,9.64% (active),36.9%,19.4%,32.4%,30.4%,11.4%,-3.37% (active)
CC1(C)NC2=C(C(Nc3cccnc3)N1)C(c1ccc([N+](=O)[O-])cc1)C(C(=O)c1ccc(N=[N+]=[N-])cc1)O2 (stereo not given),107%,99.8%,101%,88.3%,97.1%,102%,102%,108%,98.8%,102%
CC(=O)O[C@H]1CC[C@@]2(C)[C@@H](CC[C@@H]3[C@@H]2CC(=O)[C@@]2(C)[C@H]3C[C@@H](C3CCCC3=O)[C@@H]2C(C)=O)C1 (stereo not given in full),111%,116%,84.4%,88.3%,106%,107%,114%,97.1%,92.9%,86.1%
CC(=O)O[C@H]1CC[C@@]2(C)C(=CC[C@@H]3[C@@H]2CC[C@]2(C)C(=O)N(O)C(=O)C[C@@H]32)C1,80.4%,102%,97.2%,97.4%,101%,89.3%,64.1%,92.7%,86%,79.5%
COc1cc2nc(Cl)nc(Nc3cccc(C(=O)/C=C/c4ccc(F)cc4)c3)c2cc1OC,93.9%,71.1%,51.6%,53.9%,155%,20%,56.5%,86.5%,15.5%,35.7%
N=c1ccc2nc3c(cc(N)c4ccccc43)oc-2c1,-36.1% (active),-33.9% (active),-95.2% (active),-78.7% (active),-29.7% (active),-94.4% (active),-60% (active),-21.4% (active),-24.9% (active),-44% (active)
